# Test system: Vero E6 infected with SARS-CoV-2
# Assay: inhibition of SARS-CoV-2 cytopathic effect; higher = more antiviral protection, active = above 15
# Conditions: 100 nM; 48 h
row,SMILES,inhibition of SARS-CoV-2 cytopathic effect
1,Cn1cc(-c2ccc3c(c2)CCN3C(=O)Cc2cccc(C(F)(F)F)c2)c2c(N)ncnc21,1.48% (inactive)
2,COc1ccc(CN2C(=O)C(=O)c3cc(OC(F)(F)F)ccc32)cc1,1.79% (inactive)
3,N#Cc1cc(F)cc(-c2nc(-c3ccc(F)cn3)no2)c1,1.15% (inactive)
4,O=C1NN(C(=O)Nc2ccc(Br)cc2)[C@@H](c2ccccc2)[C@@H]1c1ccccc1,-2.12% (inactive)
5,CN1CCN(C(c2ccccc2)c2ccc(Cl)cc2)CC1 (stereo unspecified) [chlorcyclizine],-0.05% (inactive)
6,COCC(=O)O[C@]1(CCN(C)CCCc2nc3ccccc3[nH]2)CCc2cc(F)ccc2[C@@H]1C(C)C [mibefradil],-2.5% (inactive)
7,CNc1ccc([N+](=O)[O-])cc1-n1cnc(-c2ccc(C(F)(F)F)cc2)c1,0.62% (inactive)
8,Cc1oc(=O)oc1CN1CCN(c2cc3c(cc2F)c(=O)c(C(=O)O)c2n3C(C)S2)CC1 (stereo unspecified) [prulifloxacin],-3.24% (inactive)
9,Cc1nc(C)c(C)nc1C [chuanxiongzine],2.51% (inactive)
10,N#Cc1c(N)nc(SCC(N)=O)c(C#N)c1-c1ccc(OCC2CC2)cc1,2.51% (inactive)
11,O=C(O[C@H]1[C@H](OC(=O)c2cccnc2)[C@@H](OC(=O)c2cccnc2)[C@H](OC(=O)c2cccnc2)[C@@H](OC(=O)c2cccnc2)[C@H]1OC(=O)c1cccnc1)c1cccnc1 [inositol-hexanicotinate],2.82% (inactive)
12,CCOC(=O)[C@]12CC1/C(=N\O)c1ccccc1O2 (stereo partly specified),-1.19% (inactive)
13,OC[C@H]1O[C@@H](n2cnc3c(NC4CCCC4)ncnc32)[C@H](O)[C@@H]1O [N6-cyclopentyladenosine],1.63% (inactive)
14,CN(C)CC[C@H](CSc1ccccc1)Nc1ccc(S(=O)(=O)NC(=O)c2ccc(N3CCN(Cc4ccccc4-c4ccc(Cl)cc4)CC3)cc2)cc1[N+](=O)[O-],-6.74% (inactive)
15,O=C(O)C1=C[C@@H](O)[C@@H](O)[C@H](O)C1 [shikimic-acid],0.89% (inactive)
16,C[C@]12CC[C@@H]3c4ccc(OC(=O)c5ccccc5)cc4CC[C@H]3[C@@H]1CC[C@@H]2O [estradiol-benzoate],-2.68% (inactive)
17,CC[C@@]1(O)C(=O)OCc2c1cc1n(c2=O)Cc2c-1nc1cc(F)c(C)c3c1c2[C@@H](N)CC3 [exatecan-mesylate],-7.04% (inactive)
18,Cc1cccc(C)c1NC(=O)[C@@H](C)N [tocainide],-6.26% (inactive)
19,Nc1ccn([C@@H]2O[C@@](CO)(CCl)[C@@H](O)[C@H]2F)c(=O)n1,-3.04% (inactive)
20,CN(C)CCOC(=O)C(c1ccccc1)C1(O)CCCC1 (stereo unspecified) [cyclopentolate],-2.5% (inactive)
21,Cc1ccc(NCCCc2ccccc2)c(N)c1 [NFKB-activation-inhibitor-II],-1.32% (inactive)

# From the supplement of paper PMC13380429
